Only some compounds are listed: those with a hit (about 5.3% of all), similar ones and a draw of the others.
HCV inh: HCV inhibition; Huh7.5.1 HCVcc-Cre infection, luciferase reporter, 44 h; Potency, µM (series often up to 41.8 µM), for the others: top-dose activity change, negative = inhibition, usual class: inhibitors; 340,000 compounds, 3.4% hits; AID 651820; active = well fitted inhibition curve with a large enough effect; inconclusive = small, poorly fitted or top-dose-only effect, or another doubt; inactive = no such curve, though single readings can be large or run the other way
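Whole-lifecycle infectious HCVcc-Cre system; cells 1,000/well, compound then virus (~0.5 moi) added 4 h after plating, 44 h culture. Luciferase read 15 sec following 15 min substrate incubation, room temp.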
LASV entry inh: inhibitors of Lassa virus binding or cell entry; Lassa virus pseudotype entry inhibition, cell reporter; AID 540256; Potency, µM (doses to about 37.9 µM), for inactives: at the highest dose activity change, negative = inhibition, hits mostly inhibitors; 300,000 compounds, 1.2% hits; calls by dose curve; tested in HEK293 cells; note: nearly all actives have a fitted effect of over 50% in size
Vaccinia Venus: inhibitors of vaccinia virus (Venus reporter); Vaccinia virus Venus reporter expression, fluorescence; Potency, µM (highest dose often 36.5 µM), inactives show at the highest dose activity change, negative = inhibition, hits mostly inhibitors; 330,000 compounds, 0.46% hits; calls by dose curve; tested in A549 cells; note: nearly all actives have a fitted effect of over 30% in size
MARV entry inh: Marburg virus entry inhibition. Marburg virus pseudotyped entry inhibition, cell reporter. AID 540276. 300,000 compounds, 1.8% hits. Potency, µM (highest dose often 37.8 µM), without a hit: at the highest dose activity change, negative = inhibition, actives largely listed as inhibitors; calls by dose curve; tested in HEK293 cells
Vaccinia mCherry: inhibitors of vaccinia virus infection (mCherry reporter signal); Vaccinia virus mCherry reporter infection, fluorescence; Potency, µM (highest dose often 36.5 µM), for the others: top-dose activity change, negative = inhibition, actives largely listed as inhibitors; 310,000 compounds, 0.63% hits; AID 720579; calls by dose curve; tested in A549 cells; note: nearly all actives have a fitted effect of over 35% in size
FMDV antiviral: blocks foot and mouth disease virus; Potency, µM (doses to about 57.9 µM), inactives show at the top dose activity change, negative = inhibition, usual class: inhibitors; FMDV antiviral cell-based qHTS; 410,000 compounds, 1.2% hits; calls by dose curve; tested in HEK293T cells; note: read-out not given here; nearly all actives have a fitted effect of over 45% in size
The depositor's hits bear a star; ! = not active in a repeat; [ ] = remark or other dose. % is set by controls: 0 for no effect and ±100 for the full control effect; potency is the fitted concentration of half-maximal effect.

Results for COC(=O)c1ccc(CN2C(=O)[C@@]3(CC(C)=CC[C@@H](COc4ccccc4)O3)c3ccccc32)cc1 ?
MARV entry inh: 9%[14.2 µM]

What do the screens show for `CCN(CC)CCCNC(=O)c1ccc2c(c1)N(Cc1c(F)cccc1Cl)C(=O)c1ccccc1S2`?
LASV entry inh: inconclusive; Vaccinia Venus: inconclusive; MARV entry inh: 6.3µM*; Vaccinia mCherry: -5%; FMDV antiviral: -15%

Results for Cc1ccc(OC(=O)c2ccncc2)c(C)c1 ?
HCV inh: 22%; FMDV antiviral: 4%

Results for CC1(C)C2CCC(C2)C1(C)NC(=O)CNCC1CCCCC1 (centres undefined) ?
HCV inh: -12%; LASV entry inh: -13%[46.1 µM]; Vaccinia Venus: -29%; MARV entry inh: 8.9µM*; Vaccinia mCherry: inactive; FMDV antiviral: -13%

Results for CC(=O)N1c2ccc(S(=O)(=O)N3CCC(C(=O)N4CCN(c5ccccc5F)CC4)CC3)cc2CC1C (centres undefined) ?
HCV inh: inconclusive; LASV entry inh: inconclusive; Vaccinia Venus: -14%; MARV entry inh: -28%[46.1 µM]; Vaccinia mCherry: -11%; FMDV antiviral: inconclusive

How did COC1=C(C)C(O)=C(C(=O)/C=C/c2ccccc2)C(=O)C1(C)C do in these assays?
HCV inh: 2%; Vaccinia Venus: inconclusive; Vaccinia mCherry: 11µM*; FMDV antiviral: -4%

What do the screens show for `N#Cc1cccc(NC(=O)COc2ccc(-n3ccnc3)cc2)c1`?
HCV inh: inconclusive; LASV entry inh: 4%; MARV entry inh: -16%; FMDV antiviral: 28µM*

Results for Cc1nc(N/N=C/c2cccc(F)c2)cc(N2CCOCC2)n1 ?
HCV inh: inconclusive; LASV entry inh: -20%; Vaccinia Venus: -18%; MARV entry inh: 7.9µM*; Vaccinia mCherry: inconclusive; FMDV antiviral: inconclusive

What do the screens show for `CC1CCc2cc(F)ccc2N1C(=O)CCl` (centres undefined)?
HCV inh: inconclusive; LASV entry inh: -3%; Vaccinia Venus: -2%; MARV entry inh: inconclusive; Vaccinia mCherry: -21%; FMDV antiviral: 14µM*

How did Cc1ccccc1Nc1nc(N)nc(CCl)n1 do in these assays?
HCV inh: 1.3µM*; LASV entry inh: inconclusive; Vaccinia Venus: inconclusive; MARV entry inh: inconclusive; Vaccinia mCherry: inconclusive; FMDV antiviral: 11%

Results for COc1ccc(-n2ncc(C(=O)N3CCN(c4cc(C)ccc4C)CC3)c2C2CCN(C(=O)OC(C)(C)C)CC2)cc1 ?
LASV entry inh: inconclusive; Vaccinia Venus: inconclusive; Vaccinia mCherry: inconclusive; FMDV antiviral: -13%

How did Cc1ccc(-n2nc(-c3ccccc3)cc2Nc2ccccc2N)cc1 do in these assays?
HCV inh: 5%; LASV entry inh: 24%; Vaccinia Venus: -13%; MARV entry inh: inconclusive; Vaccinia mCherry: -22%; FMDV antiviral: -11%

How did CCN1C(=O)C(C(=O)Nc2ccc(OC)cc2)C2CC1(C)Oc1ccccc12 (centres undefined) do in these assays?
HCV inh: -3%; LASV entry inh: 16%; Vaccinia Venus: -17%; MARV entry inh: -13%; Vaccinia mCherry: -4%; FMDV antiviral: -21%

What do the screens show for `CC(=O)N1c2ccc(S(=O)(=O)N3CCCC(C(=O)N4CCC(C)CC4)C3)cc2CC1C` (centres undefined)?
HCV inh: 11µM*; Vaccinia Venus: inconclusive; Vaccinia mCherry: -17%; FMDV antiviral: inconclusive

What do the screens show for `CCCOc1ccccc1C(=O)N(Cc1cccc(Br)c1)C1CCS(=O)(=O)C1` (centres undefined)?
HCV inh: 14%; LASV entry inh: inconclusive; Vaccinia Venus: -10%; MARV entry inh: inconclusive; Vaccinia mCherry: -3%; FMDV antiviral: 0.71µM*

What do the screens show for `O=P(c1ccccc1)(c1ccccc1)c1nc(-c2ccc(Cl)cc2)oc1N1CCOCC1`?
HCV inh: 10µM*; LASV entry inh: -29%; MARV entry inh: inconclusive; FMDV antiviral: -24%

Results for COc1ccc2nc(Cl)cc(Cl)c2c1 ?
HCV inh: 5%; LASV entry inh: 1%[46.1 µM]; Vaccinia Venus: -5%; MARV entry inh: 9%[46.1 µM]; Vaccinia mCherry: -11%; FMDV antiviral: 17%

Results for O=C1C(Nc2cccc(O)c2)=C(N2CCCCC2)C(=O)c2ccccc21 ?
HCV inh: 2%; LASV entry inh: -24%; Vaccinia Venus: -20%; MARV entry inh: inconclusive; Vaccinia mCherry: -1%

How did COc1cccc(-c2nc(NC3CCCC3)c3ccccc3n2)c1O do in these assays?
HCV inh: 2.8µM*; FMDV antiviral: 28µM*

Results for CCCN1CCN(CC2=C(C(=O)OCC)C(c3cccc(OC)c3OC)NC(=O)N2)CC1 (centres undefined) ?
LASV entry inh: 16%[46.1 µM]; Vaccinia Venus: 6%; MARV entry inh: 3%[46.1 µM]; Vaccinia mCherry: -2%; FMDV antiviral: -10%

Results for CN(C)CCNc1ccc(CO)c2sc3ccc(O)cc3c(=O)c12 ?
HCV inh: inconclusive; LASV entry inh: 1µM*; Vaccinia Venus: inconclusive; MARV entry inh: 0.89µM*; Vaccinia mCherry: inconclusive; FMDV antiviral: -16%

What do the screens show for `CN1CCN(c2nc(-c3ccncc3)nc3ccccc23)CC1`?
HCV inh: inconclusive; LASV entry inh: -5%; Vaccinia Venus: -29%; MARV entry inh: 7.9µM*; Vaccinia mCherry: -5%; FMDV antiviral: -15%

Results for Cc1nn(-c2cccc(C(F)(F)F)c2)c(Cl)c1/C=N/Nc1cccc(C(=O)O)c1 ?
HCV inh: 0%; LASV entry inh: inconclusive; Vaccinia Venus: -14%; MARV entry inh: inconclusive; Vaccinia mCherry: inactive; FMDV antiviral: -18%

How did Fc1ccc(Nc2nc3nonc3nc2Nc2cccc(C(F)(F)F)c2)cc1 do in these assays?
LASV entry inh: inconclusive; Vaccinia Venus: inconclusive; MARV entry inh: 2.2µM*; Vaccinia mCherry: inconclusive; FMDV antiviral: inconclusive

How did O=C(Nc1ccccc1)N(Cc1ccccc1)CC(O)C(F)(F)F (centres undefined) do in these assays?
HCV inh: 5%; LASV entry inh: inconclusive; Vaccinia Venus: -14%; MARV entry inh: inconclusive; FMDV antiviral: -25%

How did O=C1/C(=C\c2ccccc2)CCc2c1[nH]c1ccccc21 do in these assays?
HCV inh: inconclusive; LASV entry inh: inconclusive; MARV entry inh: 16µM*; FMDV antiviral: 4%

Results for CC(=O)Nc1ccc(S(=O)(=O)N(C2=NCC(C)S2)c2ccccc2)cc1 (centres undefined) ?
HCV inh: inconclusive; LASV entry inh: inconclusive; Vaccinia Venus: -23%; MARV entry inh: 16µM*; FMDV antiviral: -12%

How did O=C(Cn1[nH]c(=O)c2ccccc2c1=O)NCCN1C(=O)S/C(=C\c2ccccc2)C1=O do in these assays?
HCV inh: 11µM*; FMDV antiviral: -18%
